The text below walks through data of PubChem BioAssay AID590 (National Center for Advancing Translational Sciences (NCATS), 2007).

In all, about 59,000 compounds went through this assay and about 6,500 (11%) were called active. About 15% were inconclusive and are not listed. This is one part of a sample in which actives are shown more often than they occur. Rule as the data show it: active = max dye-equivalent concentration above about 10 nM; inconclusive = mostly about 1.1 nM to 9.6 nM; inactive = weaker than that.

A short description of the test: qHTS Assay for Spectroscopic Profiling in A350 Spectral Region. As to conditions: Compound autofluorescence, 340/450 nm, Alexa 350 dye-equivalents; active compounds read high. An excerpt:
NIH Molecular Libraries Screening Centers Network [MLSCN]
NIH Chemical Genomics Center [NCGC]
Occasionally, the artifactual effect may originate from the compounds own spectral or other biophysical properties which generally tend to track its assay concentration. Pre-screening/profiling the library with respect to the compounds spectral properties should help one exclude false positives early on. While the most informative fluorescent profiling data set is obtained by performing a full excitation and emission scan of each well by using a monochromator-based plate reader, such an approach is practical only on a very limited scale as scanning each well requires long time. An alternative approach, applied here, is to perform plate reader scans using selected excitation and emission wavelength pairs to generate a multidimensional relational database that correlates compound concentration and the respective relative fluorescence intensity at a given wavelength set. A standard curve of Alexa 350 (A 350) present on each plate as six-point concentration series, was used to compute a normalized fluorescence response, termed dye-equivalent concentration, for each compound at each concentration.
NCGC Assay Protocol Summary:
100 mM Tris buffer, pH 8.0
The wells in columns 1 through 4 of a Kalypsys polypropylene 1536-well compound plate were filled with standard solutions of fluorophore corresponding to the spectral region of interest. Solutions of A 350 were placed in the following wells: I1, J1: 3 mM, I2, J2: 300 uM, I3, J3: 30 uM, I4, J4: zero (DMSO), K1, L1: 3 uM, K2, L2: […], K3, L3: 300 nM, K4, L4: zero (DMSO).
Six uL of buffer were dispensed to 1536-well Greiner black plates. Compounds and dye standards (23 nL) were transferred via Kalypsys PinTool. The plates were incubated for 15 min at room temperature, and then read on ViewLux (Perkin-Elmer) High-throughput CCD imager using 340 nm and 450 nm excitation and emission filter set.
Keywords: NIH Roadmap, MLSCN, MLI, MLSMR, qHTS, NCGC, A350, A-350, Fluorescent Profiling.
For orientation: qHTS replaces the single test concentration by a dilution series.
For `Cc1cc(C)c2[nH]c(=O)c(C(c3nnnn3Cc3ccc4c(c3)OCO4)N3CCCC3)cc2c1` (stereo not given), the max dye-equivalent concentration result was “inactive”.

For the molecule `COc1ccc(N2C(=O)CCC(C(=O)Nc3ccccn3)C2c2ccc(OC)c(OC)c2)cc1` (stereo not given), the max dye-equivalent concentration entry was “inactive”.

Consider `Oc1c(CN2CCOCC2)ccc(CN2CCOCC2)c1O`, for which the max dye-equivalent concentration entry was “inactive”.

Consider `Cc1ccc(S(=O)(=O)N(C)CC(=O)NC2CCCC2)cc1`, for which the max dye-equivalent concentration result is “inactive”.

Turning to `O=C(Nc1cccc(C(=O)N2CCCC2)c1)c1ccccc1`, the max dye-equivalent concentration result was “inactive”.

Turning to `CCCS(=O)(=O)N1CCN(C(=O)c2cccs2)CC1`, the max dye-equivalent concentration result was “inactive”.

For `CN(c1nc2ccccc2n2c(-c3ccco3)nnc12)S(=O)(=O)c1ccccc1`, the max dye-equivalent concentration was 39 nM (active).

Turning to `COc1ccc(CCNS(=O)(=O)c2ccc(F)cc2)cc1OC`, the max dye-equivalent concentration result was “inactive”.

With `O=c1c(-c2ccc(F)cc2)nc2cnc(N3CCNCC3)nc2n1Cc1cccs1`, the max dye-equivalent concentration is 16 nM (active).

For the molecule `COc1ccc(C2CC(c3ccc(C)cc3)Nc3nc(N)nn32)cc1` (stereo not given), the max dye-equivalent concentration was 2800 nM (active).

On to `CC(=O)NCCc1ccc(S(=O)(=O)N(C)C2CCS(=O)(=O)C2)cc1` (stereo not given), for which the max dye-equivalent concentration result was “inactive”.

On to `O=c1[nH][nH]c(=O)c2cc(N3CCCC3)ccc12`, for which the max dye-equivalent concentration is 47 nM (active).

For `O=C(NCc1ccco1)c1nc2ncccn2n1`, the max dye-equivalent concentration entry is “inactive”.

On to `CC(C)CNC(=O)c1cc(-c2ccc(Br)cc2)on1`, for which the max dye-equivalent concentration entry is “inactive”.

For `C=CCn1c(C2CC(=O)N(c3ccc(C)cc3)C2)nc2ccccc21` (stereo not given), the max dye-equivalent concentration result was “inactive”.

As for `COc1ccc2nc(N3CCCC(O)C3)c(C#N)cc2c1` (stereo not given), the max dye-equivalent concentration was 130 nM (active).

Take `Cn1c(=O)[nH]c(=O)c2c1nc(N1CCCCCC1)n2CC(=O)c1ccccc1`: the max dye-equivalent concentration entry was “inactive”.

Consider `O=C(Nc1ccccc1)Nc1ccccc1C(=O)NCc1ccco1`, for which the max dye-equivalent concentration entry is “inactive”.

Consider `CC1(C)C/C(=C(/C#N)C(N)=O)CCO1`, for which the max dye-equivalent concentration entry is “inactive”.

For the molecule `COC(=O)c1ccc(Oc2nc(Nc3ccc(F)cc3)nc(N3CCCC3)n2)cc1`, the max dye-equivalent concentration result is “inactive”.

On to `CC(=NCc1ccc2c(c1)OCO2)C1=C(O)c2ccccc2C1=O`, for which the max dye-equivalent concentration result is “inactive”.

For `COc1ccc(-c2nc(SCC(=O)N3CCOCC3)n[nH]2)cc1`, the max dye-equivalent concentration result is “inactive”.

Take `O=c1c(-c2cccs2)nc2cnc(Oc3ccccc3)nc2n1-c1ccccc1`: the max dye-equivalent concentration was 21 nM (active).

Regarding `COc1ccc(Br)c2c1C[C@H](C(=O)O)CC2`, the max dye-equivalent concentration result was “inactive”.

Turning to `Cc1nc(N2CCCC2C(=O)O)c2oc3ccccc3c2n1` (stereo not given), the max dye-equivalent concentration result is “inactive”.

Consider `Cc1ccc(-c2noc(CSc3nnc(-c4ccccc4)n3C)n2)cc1`, for which the max dye-equivalent concentration entry is “inactive”.

As for `COc1cccc(-c2cc3nc4c(c(N5CCC6(CC5)OCCO6)n3n2)CCCC4)c1`, the max dye-equivalent concentration is 130 nM (active).

As to `COCCCN1C(=O)c2ccc(C(=O)Nc3ccc(OC)cc3OC)cc2C1=O`, the max dye-equivalent concentration entry is “inactive”.

For `CCOc1ccc2c(c1)cc(CN(C(=O)CC)C1CCCCC1)c1nnnn12`, the max dye-equivalent concentration result was “inactive”.

Take `Cc1ccc(-n2nc3cc(Cl)c(NC(=O)c4ccco4)cc3n2)cc1`: the max dye-equivalent concentration was 52 nM (active).

In the case of `O=C1CCC(=O)N1CCOP1(=O)COc2ccccc2OC1`, the max dye-equivalent concentration entry is “inactive”.

With `O=C(c1cccc(F)c1)N1CCC2(CCCN(Cc3ccncc3)C2)CC1`, the max dye-equivalent concentration entry was “inactive”.

Take `O=C(O)c1ccc(-n2cccc2)cc1O`: the max dye-equivalent concentration result was “inactive”.

Turning to `COC(=O)Cc1cc(=O)n(-c2nc3ccccc3s2)[nH]1`, the max dye-equivalent concentration entry was “inactive”.

In the case of `COC(=O)c1nc(NC(=O)c2ccc(Cl)cc2)n[nH]1`, the max dye-equivalent concentration entry is “inactive”.

Consider `CC1CCCC(NC(=O)CN2CCN(Cc3ccc(Cl)cc3)C2=O)C1C` (stereo not given), for which the max dye-equivalent concentration result is “inactive”.

Take `COc1ccccc1CNc1ccnc(-c2c(C)noc2C)n1`: the max dye-equivalent concentration result was “inactive”.

Take `COc1cc2nc(N3CCN(C(=O)[C@@H]4CCCO4)CC3)nc(N)c2cc1OC`: the max dye-equivalent concentration is 830 nM (active).

For `COc1ccc(CCN(Cc2cc3cccc(C)c3[nH]c2=O)C(=O)N2CCCC2)cc1OC`, the max dye-equivalent concentration result is “inactive”.

For the molecule `CCOC(=O)CNC(=O)c1nn(-c2cccc(OC)c2)c(=O)c2ccccc12`, the max dye-equivalent concentration entry is “inactive”.

On to `COC(=O)[C@@H](NC(=O)NCc1cccc(OC)c1)C(C)C`, for which the max dye-equivalent concentration result is “inactive”.

For the molecule `c1ccc2c(Nc3ccncc3)nc(-c3ccoc3)nc2c1`, the max dye-equivalent concentration result is “inactive”.

`CCNS(=O)(=O)c1ccc(NC(=O)Nc2cccc(OC)c2)cc1`: the max dye-equivalent concentration result is “inactive”.

Take `COc1ccc(CNC(=O)C2CCN(S(=O)(=O)N3CCOCC3)CC2)cc1`: the max dye-equivalent concentration result was “inactive”.

As for `CCOc1ccc(CNC(=O)C2CCC(=O)N2C2CCCC2)cc1OC` (stereo not given), the max dye-equivalent concentration result is “inactive”.

For the molecule `CN1C(C)(C)CC(NC(=O)CCC(=O)NC2CC(C)(C)N(C)C(C)(C)C2)CC1(C)C`, the max dye-equivalent concentration result was “inactive”.

Consider `CC(=O)Nc1cccc(NC(=O)c2c(-c3ccccc3)noc2C)c1`, for which the max dye-equivalent concentration entry was “inactive”.

`CCCOc1ccc(NC(=O)C2CCCNC2=O)cc1` (stereo not given): the max dye-equivalent concentration entry was “inactive”.

For `CN1CCN(C(=O)c2ccc(NS(=O)(=O)c3ccccc3)cc2)CC1`, the max dye-equivalent concentration entry was “inactive”.

For `Cc1ccc(-c2noc(CN3CCN(Cc4ccccc4)CC3)n2)cc1`, the max dye-equivalent concentration entry is “inactive”.

With `O=C1NC(=O)[C@@](Cc2ccccc2)(c2cccnc2)N1`, the max dye-equivalent concentration result was “inactive”.

On to `Cc1ccc(C(c2nnnn2C(C)(C)C)N2CCc3ccccc3C2)cc1` (stereo not given), for which the max dye-equivalent concentration result was “inactive”.

As to `CCC(C)Sc1nc2c(c(=O)[nH]c(=O)n2C)n1CC(O)COc1cccc2ccccc12` (stereo not given), the max dye-equivalent concentration entry is “inactive”.

Regarding `COc1ccc(CCn2nnnc2C(c2ccccc2)N2CCN(C)CC2)cc1OC` (stereo not given), the max dye-equivalent concentration entry is “inactive”.

Regarding `C=CCNc1nnc(SCC(=O)N2CCCCC2)c2ccccc12`, the max dye-equivalent concentration was 15 nM (active).

`Cc1cccc(OCc2nnc(SCn3nnc4ccccc4c3=O)o2)c1`: the max dye-equivalent concentration entry is “inactive”.

`COc1cccc(N2CC(C(=O)Nc3c(C)cccc3C)CC2=O)c1` (stereo not given): the max dye-equivalent concentration was 19 nM (active).

In the case of `O=C(Nc1ccc(-c2nnc(-c3ccccc3)o2)cc1)C1CCCO1` (stereo not given), the max dye-equivalent concentration result was “inactive”.

As to `CCN(CC)C(=O)c1sc(NC(=O)c2ccco2)c(C#N)c1C`, the max dye-equivalent concentration entry was “inactive”.

As for `Cc1cc(C)c(C#N)c(SCc2ccc3c(c2)OCO3)n1`, the max dye-equivalent concentration entry was “inactive”.

Take `CCOC(=O)c1c(C2CC2)csc1NC(=O)CSCc1c(C)noc1C`: the max dye-equivalent concentration result is “inactive”.

With `O=C(CCCCn1c(=O)[nH]c2ccccc2c1=O)NCc1ccc2c(c1)OCO2`, the max dye-equivalent concentration entry was “inactive”.

Turning to `Fc1ccc2nc(-c3ccccc3)nc(SCc3nnc(-c4ccccc4)o3)c2c1`, the max dye-equivalent concentration is 38 nM (active).

As to `O=C(NCc1ccc(Cl)cc1)c1cc2c(nc3sccn32)s1`, the max dye-equivalent concentration entry is “inactive”.

As for `O=C(O)COc1nsnc1N1CCOCC1`, the max dye-equivalent concentration entry is “inactive”.

As for `Cc1cccc(C(=O)Nc2ccc(CC(=O)O)cc2)c1`, the max dye-equivalent concentration entry is “inactive”.

For the molecule `CCNc1nc(N)nc(Oc2ccc(OCC)nn2)n1`, the max dye-equivalent concentration entry was “inactive”.

`Cc1c(O)c(Br)c(C)c(O)c1Br` (tested in a mixture with another compound): the max dye-equivalent concentration entry was “inactive”.

Take `CCC(c1nnnn1Cc1ccccc1)N(Cc1cc2cc(OC)ccc2[nH]c1=O)CC1CCCO1` (stereo not given): the max dye-equivalent concentration was 32 nM (active).

For `O=C(O)Cc1ccc(NC(=O)c2cccs2)cc1`, the max dye-equivalent concentration result is “inactive”.
